Assay outcomes deposited in PubChem by Broad Institute.
The entries come from a sample that favours hits as a whole.
Tg IFNy HTS: inhibitors of Toxoplasma gondii growth with IFN-gamma; Toxoplasma gondii growth in IFN-gamma-treated host cells; hits give low values; activity change, negative = inhibition, % (test concentration not listed); hit rate 3.8% among 69,000; in the data active = activity change below about -70%, passing the limit was not always enough;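 also: host cells are HeLa cells infected with Toxoplasma gondii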
Active calls of the source: *; i = inactive; ! = not confirmed by another sample.

SMILES | Tg IFNy HTS
NC(=S)N=Nc1c(O)n(Cc2ccccc2)c2ccccc12 | -103*
COc1ccc(NC(=O)c2ccc3nc(-c4ccoc4)c(-c4ccoc4)nc3c2)cc1OC | 57
CN(C)CC(=O)N1CCN(c2ccc3ccc(C(=O)NC4CCCC4)cn23)CC1 | -58
Cc1ccccc1-c1nccn1CCc1n[nH]c2c1CCCC2 | 4
COc1ccc(C2(C(=O)N3CCCC(O)(CN(C)C)C3)CCCC2)cc1 (stereo unspecified) | -11
O=C(CS(=O)(=O)Cc1ccccc1)NCc1ccc2c(c1)OCO2 | -3
CCCCOc1ccc(S(=O)(=O)N(Cc2ccccc2)Cc2ccccc2)cc1 | -27
CCOc1ccc(S(=O)(=O)n2cc(F)c(=O)[nH]c2=O)cc1 | -85*
C[C@@H]1CCCCO[C@@H](CN(C)Cc2ccc(Cl)c(Cl)c2)[C@@H](C)CN([C@H](C)CO)C(=O)c2cc(NS(=O)(=O)c3cccs3)ccc2O1 | -45
FC(F)(F)c1ccc(Oc2ncnc3c(-c4ccccc4)c(C(F)(F)F)sc23)cc1 | -71*
COc1c/c(=C2\C=c3ccccc3=N2)[nH]/c1=C\c1[nH]c(C)cc1C | -85*
Cc1ccc2cc(C)c3nn(CCNC(=O)C4CSC(c5ccncc5)=N4)c(=O)n3c2c1 (stereo unspecified) | -110*
Cn1ncc(CN2CCN(Cc3cccc(F)c3)CC2)c1C1CC1 | -1
O=C(O)c1ccccc1O | 7
COc1ccccc1N1C(=O)CN(NC(=O)C(c2ccccc2)c2ccccc2)C1=O | -12
CCc1ccc(Nc2nc(C(=O)NCCOC)nc3ccccc23)cc1 | -54
Cc1nc(-c2cc(S(=O)(=O)N3CCC(C)CC3)c(C)s2)sc1C | 16
Cc1ccc(C(=O)NCCc2csc(-c3ccc(C(F)(F)F)cc3)n2)cc1C | i
CNc1ncc(CN(C)C(=O)C(c2cccc(C)c2)N(C)C)cn1 (stereo unspecified) | -31
O=C(Nc1cccc2ccccc12)OC1CCS(=O)(=O)C1 (stereo unspecified) | 28
COCCn1c(C(=O)N2CCCCO2)cc2c1c1ccccc1n2C | -36
COc1cccc(-n2c(=O)c(C(=O)Nc3cccc(C)c3)c(O)c3cccnc32)c1 | 47
CCOC(=O)C1CCN(C(=O)c2sc(-c3cn(C(C)C)c4ncccc34)nc2C)CC1 | -51
COCCC(=O)N1CCN(CCN(C)C)c2ncccc2C1 | -40
COc1ccc([C@@H]2CC(=O)c3c(O)cc(O[C@@H]4O[C@H](CO[C@@H]5O[C@@H](C)[C@H](O)[C@@H](O)[C@H]5O)[C@@H](O)[C@H](O)[C@H]4O)cc3O2)cc1O | 10
SMILES | Tg IFNy HTS
COc1ccc(-c2coc3cc(O)ccc3c2=O)c(O)c1O | 18
Cc1nn(C)c(C)c1-c1ccnc(N2CCC(c3ccccc3Cl)C2)n1 (stereo unspecified) | 35
O=C(COc1ccc2c(c1)OCO2)N1CCCC(c2ccn[nH]2)C1 (stereo unspecified) | 10
CCOc1ccc(S(=O)(=O)N2CCC3(CC2)Nc2cc(F)ccc2-n2cccc23)cc1 | 23
Cc1ccc(-c2nc(C)c(CCNC(=O)C(=O)Nc3ccc4c(c3)OCO4)s2)cc1 | -69
CCC(C)n1ncn(-c2ccc(N3CCN(c4ccc(OCC5COC(Cn6cncn6)(c6ccc(Cl)cc6Cl)O5)cc4)CC3)cc2)c1=O (stereo unspecified) | -95*
CCCOCCn1nc(C2CCCNC2)n(CC)c1=O (stereo unspecified) | -48
Cc1cnc(CNC(=O)c2nc(-c3cn(Cc4ccccc4)c(C)n3)n3ccccc23)cn1 | -2
O=C(CN1CCN(S(=O)(=O)N2CCCC2)CC1)Nc1ccc2c(c1)OCCCO2 | 11
Cc1cc2cc3c(cc2n2c(=O)n(Cc4ccccn4)nc12)OCO3 | -45
O=S(=O)(c1ccccc1)N1CC2CN(Cc3ccc(Cl)cc3)C2C1 (stereo unspecified) | -106*
CC(C)n1cnnc1CCNC(=O)c1nc2ccc(F)cc2[nH]1 | 14
CCN(CC)S(=O)(=O)c1ccc2[nH]c(=O)ccc2c1 | i
O=C(c1cn(-c2ccccc2)nn1)N1CCC(C(O)c2ccccn2)CC1 (stereo unspecified) | -10
O=C(Nc1ccccc1)c1c(O)c2cccnc2n(-c2ccc(F)cc2)c1=O | 16
O=S(=O)(NCCc1cc(N2CCOCC2)nc(N2CCCC2)n1)N1CCCC1 | -9
CCn1c(-c2cc(NC(=O)c3cncc(Br)c3)n[nH]2)cc2ccccc21 | -103*
COc1cc(C(=O)NCCc2csc(-c3cccc(F)c3)n2)cc(OC)c1OC | 15
O=C(NCc1nc(-c2ccncc2)n[nH]1)c1cccs1 | -94*
Cc1cc(N2Cc3cnn(CCO)c3C2)c2cc3c(cc2n1)OCO3 | -10
CCOC(=O)c1c[nH]c2ccc(OC)cc2c1=O | -88*
Cc1cccc(N2CC3(CCN(C(=O)c4cnc5ccccc5c4)C3)CC2=O)c1 (stereo unspecified) | -63
COCCc1noc(C2CCCN(C(=O)c3cnn4c3CCCC4)C2)n1 (stereo unspecified) | 68
CN1CCN2C[C@@H](NC(=O)c3[nH]ncc3Cl)C[C@H]2C1 | 1
c1ccc(-c2cc3c(N4CCc5ccccc54)ncnc3s2)cc1 | -43
SMILES | Tg IFNy HTS
CN(C(=O)CSc1ccc(C(F)(F)F)cn1)c1c2c(nn1C)CCCC2 | -26
Cn1cccc1C(=O)N1CCC2(CC1)C(=O)NCC2c1ccccc1 (stereo unspecified) | -1
Cc1ccccc1-c1noc(CCC(=O)N2CCC3(CN(C)C(=O)O3)C2)n1 (stereo unspecified) | 6
c1cnn(Cc2cnc3n2CCN(CC2CCOCC2)C3)c1 | i
O=C(CCC1CCCN(C(=O)c2noc3c2CCCC3)C1)N1CCN(c2ccccn2)CC1 (stereo unspecified) | -7
O=C(NC1CCCC1)c1nc(Nc2ccc(F)cc2)c2ccccc2n1 | -62
COc1ccc(-c2cc(C(=O)Nc3ncc(-c4ccc(F)cc4)n3C)on2)cc1 | -3
COc1ccc2[nH]cc(C(=O)CCl)c2c1 | -26
COC(=O)c1c(NCCN2CCC(C)CC2)c2cccc(Cl)c2[nH]c1=O | 19
c1csc(-c2cncc(-c3nnc(-c4cccc5ccccc45)o3)c2)c1 | -102*
CCCCSCc1cc(C(=O)N2C[C@H]3C[C@H](O)[C@@H](O)C[C@H]3C2)oc1C | -6
COc1ccc(-c2nc(NCCCN3CCN(Cc4ccccc4)CC3)c3ccccc3n2)cc1 | -71
COc1ccc(-n2cccn2)c(CN2CCCCC2c2ccccn2)c1 (stereo unspecified) | -85*
O=C(NCc1csc2ccc(Cl)cc12)c1cccnc1Oc1ccc(Cl)cc1 | -61
O=C(CCn1nnc2ccccc21)Nc1nnc(COc2ccc(F)cc2)s1 | -69
CCCN(C/C=C/c1ccccc1)C(=O)c1c[nH]c2ccc(OC)cc2c1=O | 23
CCn1cc(CN(C)C(=O)Cc2nnc(N)s2)c(C)n1 | -2
Nc1nccc(N2CC[C@@H](N3CCCCCC3)[C@H](O)C2)n1 | -2
CC(=O)[C@@]1(O)CCC2C3CCC4=CC(=O)CC[C@]4(C)C3CC[C@@]21C (stereo partly specified) | -11
